Tests used:
Experiment in all cases: DAPPL (digital affinity profiling via proximity ligation, sequencing); 10 mM Tris-HCl pH 7.5, 50 mM NaCl, 1 mM DTT, 4% glycerol, room temperature, 30 min; GST-TFs on glutathione beads, 16-mer random dsDNA library, 0.1% formaldehyde crosslink after washing; high values mean tight binding
FEV = target: T1, FEV (Homo sapiens, UniProt Q99581 1-238); conditions: protein: recombinant; tags: N-terminal GST; dsDNA, one strand shown
T1 sequence: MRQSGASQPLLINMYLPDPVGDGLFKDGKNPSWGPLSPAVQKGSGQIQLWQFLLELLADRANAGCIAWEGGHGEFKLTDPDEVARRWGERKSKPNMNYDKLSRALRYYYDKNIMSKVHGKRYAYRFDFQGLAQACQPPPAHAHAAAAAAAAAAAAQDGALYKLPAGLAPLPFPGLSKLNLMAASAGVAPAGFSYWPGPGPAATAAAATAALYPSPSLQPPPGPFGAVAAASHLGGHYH
Summary of the method: (§1)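 Pools of DNA-barcoded human transcription factors, expressed in yeast as GST fusions on glutathione beads and combined with a tag-only sample, were incubated with 200 nmole of a 16-mer random double-stranded DNA library. Incubation took 30 min at room temperature in Tris/NaCl/DTT/glycerol buffer and was followed by washing, 0.1% formaldehyde crosslinking, proximity ligation (BsaI/T4 ligase, 1 h, 37 °C), PCR amplification and sequencing on an Illumina NextSeq500. Binding signal is the ratio of a hexamer's read frequency for a factor to its frequency for the tag-only sample.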

ETV5 = ETV5 (Homo sapiens, UniProt P41161 1-510); conditions: protein: recombinant; tags: N-terminal GST; dsDNA, one strand shown
Chain of ETV5 (P41161 whole entry): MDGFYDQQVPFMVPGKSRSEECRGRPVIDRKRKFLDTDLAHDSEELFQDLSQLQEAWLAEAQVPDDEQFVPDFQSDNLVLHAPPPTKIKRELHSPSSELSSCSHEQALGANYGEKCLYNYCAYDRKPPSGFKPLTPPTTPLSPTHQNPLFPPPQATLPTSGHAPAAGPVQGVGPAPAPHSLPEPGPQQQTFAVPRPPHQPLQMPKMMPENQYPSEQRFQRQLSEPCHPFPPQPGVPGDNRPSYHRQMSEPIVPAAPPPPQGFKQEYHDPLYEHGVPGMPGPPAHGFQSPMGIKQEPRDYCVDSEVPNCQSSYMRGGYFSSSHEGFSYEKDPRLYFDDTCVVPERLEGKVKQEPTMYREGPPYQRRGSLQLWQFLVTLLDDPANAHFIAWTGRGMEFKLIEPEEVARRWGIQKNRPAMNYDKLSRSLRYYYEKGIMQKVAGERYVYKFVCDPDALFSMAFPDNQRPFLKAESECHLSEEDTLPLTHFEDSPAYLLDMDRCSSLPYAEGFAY
Summary of the method: as §1

HSF1 = HSF1 (Homo sapiens, UniProt Q00613 1-529); conditions: protein: recombinant; tags: N-terminal GST; chain copies: 3; dsDNA, one strand shown
Chain of HSF1 (Q00613 whole entry): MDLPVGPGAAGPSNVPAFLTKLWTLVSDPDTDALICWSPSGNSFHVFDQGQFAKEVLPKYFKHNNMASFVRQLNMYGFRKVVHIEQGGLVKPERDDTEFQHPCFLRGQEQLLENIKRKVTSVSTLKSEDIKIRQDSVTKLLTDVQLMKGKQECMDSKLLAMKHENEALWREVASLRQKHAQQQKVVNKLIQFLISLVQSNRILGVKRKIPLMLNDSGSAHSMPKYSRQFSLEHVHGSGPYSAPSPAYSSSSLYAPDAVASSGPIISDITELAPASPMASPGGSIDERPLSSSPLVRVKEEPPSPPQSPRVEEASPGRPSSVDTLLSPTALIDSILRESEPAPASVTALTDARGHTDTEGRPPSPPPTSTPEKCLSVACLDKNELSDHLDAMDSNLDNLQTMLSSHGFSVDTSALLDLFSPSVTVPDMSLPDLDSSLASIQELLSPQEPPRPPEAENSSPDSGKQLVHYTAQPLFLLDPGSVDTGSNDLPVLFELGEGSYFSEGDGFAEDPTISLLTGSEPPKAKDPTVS
Summary of the method: as §1

SPIC = target: T2, SPIC (Homo sapiens, UniProt Q8N5J4 1-248); conditions: protein: recombinant; tags: N-terminal GST; dsDNA, one strand shown
T2 sequence: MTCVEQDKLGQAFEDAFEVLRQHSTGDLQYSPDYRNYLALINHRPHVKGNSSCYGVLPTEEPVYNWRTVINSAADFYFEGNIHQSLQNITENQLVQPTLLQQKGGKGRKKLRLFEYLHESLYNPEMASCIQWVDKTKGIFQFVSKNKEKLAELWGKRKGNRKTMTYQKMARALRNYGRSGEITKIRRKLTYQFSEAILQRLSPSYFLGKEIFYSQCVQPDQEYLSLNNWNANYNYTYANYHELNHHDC
Summary of the method: as §1

ELF4 = ELF4 (Homo sapiens, UniProt Q99607 1-663); conditions: protein: recombinant; tags: N-terminal GST; dsDNA, one strand shown
Chain of ELF4 (Q99607 whole entry): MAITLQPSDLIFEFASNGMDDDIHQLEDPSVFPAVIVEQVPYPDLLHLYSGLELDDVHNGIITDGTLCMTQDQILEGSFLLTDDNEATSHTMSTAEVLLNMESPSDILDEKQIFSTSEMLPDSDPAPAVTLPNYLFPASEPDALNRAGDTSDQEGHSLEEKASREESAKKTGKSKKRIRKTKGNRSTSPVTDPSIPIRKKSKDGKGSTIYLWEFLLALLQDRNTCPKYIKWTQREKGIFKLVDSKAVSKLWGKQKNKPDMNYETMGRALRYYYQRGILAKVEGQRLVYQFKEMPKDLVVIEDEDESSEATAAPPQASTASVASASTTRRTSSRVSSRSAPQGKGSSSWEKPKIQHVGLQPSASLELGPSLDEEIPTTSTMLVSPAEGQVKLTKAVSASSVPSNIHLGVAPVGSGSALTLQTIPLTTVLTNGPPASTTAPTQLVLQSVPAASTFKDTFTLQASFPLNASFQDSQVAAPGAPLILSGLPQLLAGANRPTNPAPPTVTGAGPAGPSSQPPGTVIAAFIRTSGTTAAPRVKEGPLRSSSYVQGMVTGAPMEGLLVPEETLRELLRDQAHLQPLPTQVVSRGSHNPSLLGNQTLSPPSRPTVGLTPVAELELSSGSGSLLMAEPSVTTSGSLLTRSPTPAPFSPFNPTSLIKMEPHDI
Summary of the method: as §1

ELK4 = target: T3, ELK4 (Homo sapiens, UniProt P28324-2 1-405); conditions: protein: recombinant; tags: N-terminal GST; dsDNA, one strand shown
T3 sequence: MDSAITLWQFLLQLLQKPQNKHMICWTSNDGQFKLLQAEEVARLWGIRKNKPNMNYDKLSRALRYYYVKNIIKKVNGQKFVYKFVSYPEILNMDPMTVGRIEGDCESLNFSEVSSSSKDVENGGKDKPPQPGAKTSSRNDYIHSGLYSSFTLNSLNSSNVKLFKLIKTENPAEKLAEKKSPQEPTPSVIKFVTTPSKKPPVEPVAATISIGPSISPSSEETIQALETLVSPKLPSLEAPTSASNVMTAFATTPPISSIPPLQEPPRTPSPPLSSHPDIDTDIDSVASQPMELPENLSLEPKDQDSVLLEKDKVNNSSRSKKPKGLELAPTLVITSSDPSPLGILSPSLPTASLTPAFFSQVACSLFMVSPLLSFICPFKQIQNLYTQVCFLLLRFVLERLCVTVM
Summary of the method: as §1

ETV2 = target: T4, ETV2 (Homo sapiens, UniProt O00321 1-342); conditions: protein: recombinant; tags: N-terminal GST; dsDNA, one strand shown
T4 sequence: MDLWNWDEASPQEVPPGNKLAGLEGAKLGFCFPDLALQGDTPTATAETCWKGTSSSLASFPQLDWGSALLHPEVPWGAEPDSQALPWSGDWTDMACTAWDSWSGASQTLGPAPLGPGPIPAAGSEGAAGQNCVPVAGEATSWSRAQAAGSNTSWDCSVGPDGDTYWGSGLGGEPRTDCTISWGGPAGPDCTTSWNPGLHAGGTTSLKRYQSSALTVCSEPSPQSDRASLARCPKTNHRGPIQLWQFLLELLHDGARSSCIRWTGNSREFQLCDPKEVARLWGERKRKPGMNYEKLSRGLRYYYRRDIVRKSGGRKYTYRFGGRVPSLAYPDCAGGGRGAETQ
Summary of the method: as §1

ELF3 = target: T5, ELF3 (Homo sapiens, UniProt P78545 1-371); conditions: protein: recombinant; tags: N-terminal GST; dsDNA, one strand shown
T5 sequence: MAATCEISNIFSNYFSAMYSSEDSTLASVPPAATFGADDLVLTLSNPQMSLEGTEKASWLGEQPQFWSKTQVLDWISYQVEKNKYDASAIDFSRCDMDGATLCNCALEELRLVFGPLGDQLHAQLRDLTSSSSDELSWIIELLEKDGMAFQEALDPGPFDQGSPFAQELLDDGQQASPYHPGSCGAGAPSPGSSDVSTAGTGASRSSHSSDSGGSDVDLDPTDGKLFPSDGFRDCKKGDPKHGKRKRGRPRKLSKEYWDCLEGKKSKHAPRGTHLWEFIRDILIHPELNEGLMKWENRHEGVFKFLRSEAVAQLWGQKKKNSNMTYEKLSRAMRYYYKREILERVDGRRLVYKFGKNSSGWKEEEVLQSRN
Summary of the method: as §1

CRX = CRX (Homo sapiens, UniProt O43186 1-299); conditions: protein: recombinant; tags: N-terminal GST; dsDNA, one strand shown
Chain of CRX (O43186 whole entry): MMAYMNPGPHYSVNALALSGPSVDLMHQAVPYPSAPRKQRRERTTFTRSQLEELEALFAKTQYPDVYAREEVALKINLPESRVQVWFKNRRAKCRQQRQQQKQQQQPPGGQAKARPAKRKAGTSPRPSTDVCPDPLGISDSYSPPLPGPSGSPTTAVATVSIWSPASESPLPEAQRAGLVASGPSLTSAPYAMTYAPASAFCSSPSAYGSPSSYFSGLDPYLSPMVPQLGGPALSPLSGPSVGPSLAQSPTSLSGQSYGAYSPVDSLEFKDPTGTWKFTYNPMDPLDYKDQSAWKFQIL
Summary of the method: as §1

ETV1 = ETV1 (Homo sapiens, UniProt P50549 1-477); conditions: protein: recombinant; tags: N-terminal GST; dsDNA, one strand shown
Chain of ETV1 (P50549 whole entry): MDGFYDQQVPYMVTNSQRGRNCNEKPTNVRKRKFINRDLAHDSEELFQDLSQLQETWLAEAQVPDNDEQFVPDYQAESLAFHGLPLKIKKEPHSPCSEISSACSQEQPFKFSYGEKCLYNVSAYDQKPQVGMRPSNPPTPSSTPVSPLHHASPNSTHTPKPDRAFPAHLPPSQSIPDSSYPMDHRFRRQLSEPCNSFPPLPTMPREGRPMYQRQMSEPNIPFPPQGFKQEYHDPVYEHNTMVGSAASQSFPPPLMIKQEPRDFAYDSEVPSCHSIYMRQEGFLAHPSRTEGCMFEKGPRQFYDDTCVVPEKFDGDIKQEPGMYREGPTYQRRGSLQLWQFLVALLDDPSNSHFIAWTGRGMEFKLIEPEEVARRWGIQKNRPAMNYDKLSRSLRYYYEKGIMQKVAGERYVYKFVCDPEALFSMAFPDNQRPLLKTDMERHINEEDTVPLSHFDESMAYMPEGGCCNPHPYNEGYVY
Summary of the method: as §1

ERF = target: T6, ERF (Homo sapiens, UniProt P50548 1-548); conditions: protein: recombinant; tags: N-terminal GST; dsDNA, one strand shown
T6 sequence: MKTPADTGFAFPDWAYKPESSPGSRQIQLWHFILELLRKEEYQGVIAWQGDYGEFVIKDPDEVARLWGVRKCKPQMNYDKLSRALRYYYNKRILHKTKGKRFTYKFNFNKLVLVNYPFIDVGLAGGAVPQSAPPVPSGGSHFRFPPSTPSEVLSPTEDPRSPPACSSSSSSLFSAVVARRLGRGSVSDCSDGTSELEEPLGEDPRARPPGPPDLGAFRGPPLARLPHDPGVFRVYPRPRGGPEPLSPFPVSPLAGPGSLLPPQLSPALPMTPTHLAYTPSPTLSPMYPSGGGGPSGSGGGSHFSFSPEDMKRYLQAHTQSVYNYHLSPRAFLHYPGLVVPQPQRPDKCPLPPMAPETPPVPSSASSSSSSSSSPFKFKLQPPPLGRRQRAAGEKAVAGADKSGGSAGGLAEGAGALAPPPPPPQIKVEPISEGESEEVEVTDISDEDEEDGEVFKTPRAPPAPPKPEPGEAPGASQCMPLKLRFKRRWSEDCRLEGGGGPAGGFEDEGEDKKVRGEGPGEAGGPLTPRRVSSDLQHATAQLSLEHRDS
Summary of the method: as §1

ETV3L = target: T7, ETV3L (Homo sapiens, UniProt Q6ZN32 1-361); conditions: protein: recombinant; tags: N-terminal GST; dsDNA, one strand shown
T7 sequence: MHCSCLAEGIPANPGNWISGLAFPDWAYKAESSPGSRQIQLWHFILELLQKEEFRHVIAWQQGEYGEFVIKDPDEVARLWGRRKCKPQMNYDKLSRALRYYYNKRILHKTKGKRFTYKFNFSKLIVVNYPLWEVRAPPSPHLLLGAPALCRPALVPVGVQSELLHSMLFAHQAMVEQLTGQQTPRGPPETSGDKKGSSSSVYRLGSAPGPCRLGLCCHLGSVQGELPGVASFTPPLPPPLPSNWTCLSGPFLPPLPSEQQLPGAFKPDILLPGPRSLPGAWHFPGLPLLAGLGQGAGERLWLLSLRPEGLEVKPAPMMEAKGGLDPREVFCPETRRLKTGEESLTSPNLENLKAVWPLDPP
Summary of the method: as §1

ETS2 = target: T8, ETS2 (Homo sapiens, UniProt P15036 1-469); conditions: protein: recombinant; tags: N-terminal GST; dsDNA, one strand shown
T8 sequence: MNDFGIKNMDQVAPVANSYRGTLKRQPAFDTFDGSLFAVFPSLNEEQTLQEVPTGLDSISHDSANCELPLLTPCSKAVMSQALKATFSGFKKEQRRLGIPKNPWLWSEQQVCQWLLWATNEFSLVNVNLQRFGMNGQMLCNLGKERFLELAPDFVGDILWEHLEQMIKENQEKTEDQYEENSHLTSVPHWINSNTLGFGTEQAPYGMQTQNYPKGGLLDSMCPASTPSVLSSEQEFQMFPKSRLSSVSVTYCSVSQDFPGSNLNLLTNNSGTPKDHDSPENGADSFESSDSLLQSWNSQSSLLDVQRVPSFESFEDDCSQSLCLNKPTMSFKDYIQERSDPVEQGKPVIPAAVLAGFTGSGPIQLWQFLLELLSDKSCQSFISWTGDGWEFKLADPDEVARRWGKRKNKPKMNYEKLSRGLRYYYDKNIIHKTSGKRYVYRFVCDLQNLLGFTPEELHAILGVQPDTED
Summary of the method: as §1

SPDEF = target: T9, SPDEF (Homo sapiens, UniProt O95238 1-335); conditions: protein: recombinant; tags: N-terminal GST; dsDNA, one strand shown
T9 sequence: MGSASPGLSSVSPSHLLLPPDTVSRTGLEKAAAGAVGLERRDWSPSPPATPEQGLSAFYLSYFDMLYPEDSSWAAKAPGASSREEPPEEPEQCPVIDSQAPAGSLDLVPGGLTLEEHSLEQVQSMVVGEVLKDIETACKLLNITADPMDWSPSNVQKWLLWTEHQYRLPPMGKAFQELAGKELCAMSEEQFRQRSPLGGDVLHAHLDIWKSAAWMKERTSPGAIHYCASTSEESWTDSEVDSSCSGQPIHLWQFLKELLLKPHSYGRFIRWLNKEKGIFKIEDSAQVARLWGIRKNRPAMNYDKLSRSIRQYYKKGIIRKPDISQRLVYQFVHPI
Summary of the method: as §1

ETV7 = target: T10, ETV7 (Homo sapiens, UniProt Q9Y603 1-341); conditions: protein: recombinant; tags: N-terminal GST; dsDNA, one strand shown
T10 sequence: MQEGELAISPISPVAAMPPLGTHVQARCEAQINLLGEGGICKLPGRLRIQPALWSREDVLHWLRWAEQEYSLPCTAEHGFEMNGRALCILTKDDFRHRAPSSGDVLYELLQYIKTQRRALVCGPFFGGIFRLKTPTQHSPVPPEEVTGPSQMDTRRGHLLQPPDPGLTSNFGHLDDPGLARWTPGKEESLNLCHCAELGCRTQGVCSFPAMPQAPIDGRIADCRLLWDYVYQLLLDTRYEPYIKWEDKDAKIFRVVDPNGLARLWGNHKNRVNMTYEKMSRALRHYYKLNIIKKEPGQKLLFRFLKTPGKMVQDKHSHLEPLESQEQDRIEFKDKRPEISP
Summary of the method: as §1

ELF5 = target: T11, ELF5 (Homo sapiens, UniProt Q9UKW6-2 1-255); conditions: protein: recombinant; tags: N-terminal GST; dsDNA, one strand shown
T11 sequence: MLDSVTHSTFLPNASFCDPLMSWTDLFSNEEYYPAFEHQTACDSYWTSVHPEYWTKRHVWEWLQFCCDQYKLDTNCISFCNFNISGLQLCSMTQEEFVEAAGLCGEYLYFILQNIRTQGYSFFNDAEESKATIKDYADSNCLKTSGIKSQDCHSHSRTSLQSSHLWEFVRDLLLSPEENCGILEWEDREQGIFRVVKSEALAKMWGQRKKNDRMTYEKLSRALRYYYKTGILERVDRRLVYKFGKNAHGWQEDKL
Summary of the method: as §1

ETV3 = target: T12, ETV3 (Homo sapiens, UniProt P41162-2 1-143); conditions: protein: recombinant; tags: N-terminal GST; dsDNA, one strand shown
T12 sequence: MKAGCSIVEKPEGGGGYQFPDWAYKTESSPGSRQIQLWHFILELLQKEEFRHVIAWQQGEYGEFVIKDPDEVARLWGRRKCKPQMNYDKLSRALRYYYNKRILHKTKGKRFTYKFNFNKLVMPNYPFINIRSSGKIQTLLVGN
Summary of the method: as §1

ETV6 = ETV6 (Homo sapiens, UniProt P41212 1-452); conditions: protein: recombinant; tags: N-terminal GST; dsDNA, one strand shown
Chain of ETV6 (P41212 whole entry): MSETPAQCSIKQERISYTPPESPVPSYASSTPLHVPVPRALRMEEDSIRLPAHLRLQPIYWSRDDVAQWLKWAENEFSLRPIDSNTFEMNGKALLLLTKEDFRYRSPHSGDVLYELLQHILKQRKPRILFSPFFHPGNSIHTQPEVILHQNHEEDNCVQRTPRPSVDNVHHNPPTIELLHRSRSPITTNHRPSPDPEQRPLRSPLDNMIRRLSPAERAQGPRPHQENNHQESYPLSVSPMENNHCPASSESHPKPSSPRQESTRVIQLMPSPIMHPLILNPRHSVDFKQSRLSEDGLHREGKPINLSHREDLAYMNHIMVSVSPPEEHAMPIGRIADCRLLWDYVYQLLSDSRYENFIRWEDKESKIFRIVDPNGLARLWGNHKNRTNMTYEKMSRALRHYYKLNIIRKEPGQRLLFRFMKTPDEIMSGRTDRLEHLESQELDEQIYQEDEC
Summary of the method: as §1

TTCGCT
binding signal (FEV): 1.2 fold enrichment (6-mer frequency, TF over GST control) | binding signal (ETV5): 1.24 fold enrichment (6-mer frequency, TF over GST control) | binding signal (HSF1): 1.29 fold enrichment (6-mer frequency, TF over GST control) | binding signal (SPIC): 1.08 fold enrichment (6-mer frequency, TF over GST control) | binding signal (ELF4): 1.36 fold enrichment (6-mer frequency, TF over GST control) | binding signal (ELK4): 1.29 fold enrichment (6-mer frequency, TF over GST control) | binding signal (ETV2): 1.49 fold enrichment (6-mer frequency, TF over GST control) | binding signal (ELF3): 1.26 fold enrichment (6-mer frequency, TF over GST control) | binding signal (CRX): 1.13 fold enrichment (6-mer frequency, TF over GST control) | binding signal (ETV1): 1.27 fold enrichment (6-mer frequency, TF over GST control) | binding signal (ERF): 1.4 fold enrichment (6-mer frequency, TF over GST control) | binding signal (ETV3L): 1.24 fold enrichment (6-mer frequency, TF over GST control) | binding signal (ETS2): 1.3 fold enrichment (6-mer frequency, TF over GST control) | binding signal (SPDEF): 1.2 fold enrichment (6-mer frequency, TF over GST control) | binding signal (ETV7): 1.34 fold enrichment (6-mer frequency, TF over GST control) | binding signal (ELF5): 1.23 fold enrichment (6-mer frequency, TF over GST control) | binding signal (ETV3): 1.23 fold enrichment (6-mer frequency, TF over GST control) | binding signal (ETV6): 1.23 fold enrichment (6-mer frequency, TF over GST control)
